A selection: hits, their analogues and other compounds. The true share with any hit is near 12%.
Sm TGR inh = S. mansoni TGR enzyme inhibition; Q962Y6; purified TGR, DTNB reduction, TNB absorbance 405 nm; Potency, µM (doses to about 114 µM), for the others: top-dose activity change, negative = inhibition, actives largely listed as inhibitors; actives 3% (n = 360,000); AID 485364; further: on the % scale 0 is the no-effect control and ±100 the full control effect; nearly all actives have a fitted effect of over 60% in size
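TGR 20 nM + NADPH 100 uM (dispensed conc.), cpd preinc 15 min RT; start with NADPH (500 uM addition) then DTNB (15 mM addition). Kinetic TNB absorbance, 405 nm filter. Four-parameter Hill fit across titration.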
SARS PLP yeast = blocks SARS-CoV papain-like protease in a yeast assay; S. cerevisiae expressing SARS-CoV PLpro, growth rescue; Potency, µM (highest dose often 32.9 µM), inactives show at the highest dose activity, positive = growth rescue, usual class: activators; actives 0.19% (n = 330,000); calls by dose curve; further: 0% is about no effect; nearly all actives have a fitted effect of over 55% in size
Pf growth 48h = P. falciparum growth inhibition at 48 hours (one generation). Potency, µM (top dose mostly 28.7 µM), for inactives: at the highest dose activity change, negative = inhibition, most hits filed as inhibitors. actives 5.9% (n = 310,000). AID 504832. P. falciparum luciferase growth in erythrocytes, 48 h; further: on the % scale 0 is the no-effect control and ±100 the full control effect
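Compounds are pin-transferred into medium, infected erythrocytes (2% hematocrit, 0.1% parasitemia final) are added, and plates sit one parasite generation at 37 C in 5% CO2. Detection reagent is then added and luminescence measured.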
AmpC no deterg = AmpC beta-lactamase inhibition without detergent. AmpC nitrocefin hydrolysis, absorbance 480 nm, 0.0001% Triton. actives 0.52% (n = 330,000). AID 485341. Potency, µM (highest dose often 57.1 µM), without a hit: top-dose activity change, negative = inhibition, usual class: inhibitors;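 further: plate controls were no compound for no effect and no enzyme for full effect; nearly all actives have a fitted effect of over 20% in size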
Target sequence (P00811 whole entry, looked up): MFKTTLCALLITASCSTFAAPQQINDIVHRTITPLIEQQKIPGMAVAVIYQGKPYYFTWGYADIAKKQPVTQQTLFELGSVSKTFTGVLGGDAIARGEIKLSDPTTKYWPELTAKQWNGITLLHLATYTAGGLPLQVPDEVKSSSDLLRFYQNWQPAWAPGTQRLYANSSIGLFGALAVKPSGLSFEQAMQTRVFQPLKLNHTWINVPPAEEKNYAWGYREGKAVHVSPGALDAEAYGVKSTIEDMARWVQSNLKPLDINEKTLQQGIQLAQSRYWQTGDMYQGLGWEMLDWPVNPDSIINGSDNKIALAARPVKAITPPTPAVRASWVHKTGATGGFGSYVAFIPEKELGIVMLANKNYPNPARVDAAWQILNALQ
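AmpC (5.3 nM in the dispensed reagent) in 20 mM phosphate pH 7.0 with 0.01% (detergent screen) or 0.0001% Triton X-100 was preincubated with compounds for 15 min at room temperature. Nitrocefin was then added from an 800 uM solution, and hydrolysis was followed at 480 nm.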
Pf growth 96h = inhibits malaria parasite growth, 96 h | P. falciparum luciferase reporter growth, 96 h | Potency, µM (doses to about 28.7 µM), for inactives: at the top dose activity change, negative = inhibition, actives largely listed as inhibitors | actives 6.9% (n = 320,000) | AID 504834; further: on the % scale 0 is the no-effect control and ±100 the full control effect
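Two parasite generations (96 h, 37 C, 5% CO2) of compound exposure in infected erythrocytes (0.05% parasitemia, 2% hematocrit). Luciferase-reporter P. falciparum; decreased luminescence indicates inhibited growth, aimed at apicoplast-acting delayed death.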
AmpC inh detg = AmpC beta-lactamase inhibition with detergent present; AmpC hydrolysis of nitrocefin, absorbance 480 nm, 0.01% Triton; Potency, µM (doses to about 114 µM), without a hit: top-dose activity change, negative = inhibition, most hits filed as inhibitors; actives 0.041% (n = 370,000);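 further: 0% = no-compound wells and -100% = no-enzyme wells; nearly all actives have a fitted effect of over 25% in size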
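AmpC (5.3 nM in the dispensed reagent) in 20 mM phosphate pH 7.0 with 0.01% (detergent screen) or 0.0001% Triton X-100 was preincubated with compounds for 15 min at room temperature. Nitrocefin was then added from an 800 uM solution, and hydrolysis was followed at 480 nm.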
Numbers without * were called inactive; ? = inconclusive; · = not tested or not shown; ! = repeats disagree; [ ] = another dose, or the depositor's remark. Unless noted, the call rests on the fitted dose curve; in most records, active means well fitted curve in the direction sought with a large enough effect; inconclusive means small, poorly fitted or top-dose-only effect, or another doubt; inactive means no such curve, though single readings can be large; an effect the other way counts as inactive or inconclusive. Potency means the concentration at half of the fitted maximal effect.

SMILES | Sm TGR inh | SARS PLP yeast | Pf growth 48h | AmpC no deterg | Pf growth 96h | AmpC inh detg
C=CCNc1nc(Nc2ccc([N+](=O)[O-])cc2)nc(N2CCCC2)n1 | 7% | 2% | -24% | -23% | ? | 0%
CCN1CCC(N(Cc2cccc(OC)c2)C(=O)Nc2cccc(C(F)(F)F)c2)CC1 | 1% | · | · | · | · | -6%
Cc1ccc(-c2nc(CS(=O)(=O)CC(=O)Nc3ccc(Br)cc3F)c(C)o2)cc1 | -29% | · | · | · | · | 16%
CCC(C)(CCNC(=O)Cc1ccccc1)c1ccccc1OC (stereo not drawn) | -6% | -1% | · | -7% | ? | -12%
Cc1ccc(CNC(=O)c2nc(SCc3ccc(F)cc3)ncc2Cl)cc1 | 0% | · | · | · | · | -1%
CC(=O)NNS(=O)(=O)c1ccccc1[N+](=O)[O-] | 0% | 20% | -2% | -22% | 34% | -8%
O=C1NCC(COCc2ccco2)O1 (stereo not drawn) | 45µM* | 1% | 8% | -6% | ? | -13%
O=C(C1CCN(S(=O)(=O)c2ccc(Br)s2)CC1)N1CCN(c2cccc(C(F)(F)F)c2)CC1 | 8% | · | · | · | · | -7%
COc1ccccc1CN(C)CC(=O)Nc1ccccc1-c1ccccc1 | 23% | 0% | ? | 41% | ? | -1%
Cc1nc2ccccc2nc(=O)c1NNc1ccccc1 | -3% | -3% | 87% | -30% | 6.7µM*! | ?
COC(=O)C1=CN(Cc2ccccc2)C=C(C(=O)OC)C1c1ccc(OC)c(OC)c1 | 4% | 2% | ? | 54% | 0% | -4%
Brc1ccc(-c2csc(NC3=NCCCCC3)n2)cc1 | -5% | -24% | 57% | 8% | 13µM* | -7%
Cc1c(C)c2cc(Cl)c(O)c(CN(C)C)c2oc1=O | -12% | 4% | 13% | -5% | ? | ?
CN1CCN(Cc2cc(C(C)(C)C)c(O)c(C(C)(C)C)c2)CC1 | 3.5µM* | -4% | · | 1% | 95% | 2%
COc1ccccc1CNC(=O)C(=O)Nc1nccs1 | 45µM* | 0% | 1% | 51% | 25% | 1%
COc1ccc(CCN2C(=O)NC(NS(=O)(=O)c3ccc(NC(C)=O)cc3)(C(F)(F)F)C2=O)cc1OC (stereo not drawn) | -19% | -1% | 9% | -9% | 6% | -4%
CCc1cccc(OCC(=O)Nc2ccccc2N2CCCC2)c1 | 0% | -6% | ? | -26% | ? | -3%
CC(C)(C)c1cc(C(=O)NNC(=O)Nc2ccccc2)n(Cc2ccccc2)n1 | 27% | 0% | 5.2µM* | -39% | 9.3µM* | 6%
CC1=C(/C=C/C(C)=C/C=C/C(C)=C/C(=O)O)C(C)(C)CCC1 | 35µM* | -1% | ? | 73% | 21% | -10%
CCn1c(C)cc(/C=C2/NC(=O)N(Cc3ccccc3F)C2=O)c1C | -5% | 2% | 12µM* | -12% | 9.3µM* | -9%
CC1=CC(=O)C2=C(C)CC(O)C3C(C)C(=O)OC3C12 (stereo not drawn) | -3% | -1% | -3% | -2% | 13µM* | 5%
CC(=O)N1c2c(cc(Br)cc2S(=O)(=O)NCc2ccc(C)cc2)CC1C (stereo not drawn) | 6% | -2% | -17% | -15% | 49% | ?
O=[N+]([O-])c1ccccc1CNCCCCO | -17% | -5% | 5% | -33% | 76% | 0%
CN(C)S(=O)(=O)c1cccc(NC(=O)c2cccc(S(=O)(=O)N3CCc4ccccc43)c2)c1 | -2% | 6% | 5.9µM* | -40% | 9.3µM* | -1%
Cc1cccc(N2C(=O)C3CCCN3C2=S)c1C (stereo not drawn) | 1% | 0% | 13µM* | -12% | ? | -7%
SMILES | Sm TGR inh | SARS PLP yeast | Pf growth 48h | AmpC no deterg | Pf growth 96h | AmpC inh detg
OCC[C@H]1C[C@H](O)[C@@H](O)[C@]2(OCCc3ccccc32)O1 | -11% | -10% | 1% | -10% | 69% | -7%
O=[N+]([O-])c1ccc(NC2CCN(Cc3ccccc3)CC2)c2ccncc12 | 0% | 5% | 1.7µM* | -11% | ? | ?
Cc1ccc(S(=O)(=O)N(C)C)cc1NC(=O)c1cc(C(C)(C)C)nn1Cc1ccccc1 | 8% | -1% | ? | 47% | 7.4µM* | 4%
O=C1C(Cc2ccccc2)SC(=Nc2ccccc2)N1c1ccccc1 (stereo not drawn) | -19% | -4% | 13µM* | -7% | 4% | 1%
CCOc1ccc(NC(=O)c2oc3ccccc3c2NC(=O)C(C)(C)C)cc1 | -5% | · | · | · | · | 2%
Nc1ccc(N2CCCCC2)c(S(=O)(=O)Nc2ccccc2Cl)c1 | 5% | 1% | 4% | -35% | 24% | 2%
CCOc1cc(CNCCc2ccccc2F)ccc1OC | -3% | -1% | -25% | 0% | ? | 5%
CCN(c1ccccc1)S(=O)(=O)c1ccc(F)cc1C | -4% | -2% | -6% | -26% | · | -7%
CC(C)(C)c1cc(CN(CCO)CCO)cc(C(C)(C)C)c1O | ? | -12% | 13% | -18% | · | 3%
Cc1cccn2c(=O)c(/C=C(\C#N)C(N)=O)c(N3CCN(c4cccc(Cl)c4)CC3)nc12 | 0% | 0% | ? | 100% | 9.3µM* | -3%
O=[N+]([O-])c1cc(F)c2cccnc2c1O | 3.2µM* | -4% | 0% | 9% | ? | -7%
Oc1c(Cl)cc(CN2CCOCC2)c2cccnc12 | 1.3µM* | -10% | 4.7µM* | -9% | 5.9µM* | -4%
COc1ccc(C(=O)NCCc2sc(-c3cccc(F)c3)nc2C)cc1 | -1% | · | · | · | · | -3%
Cc1nnc(C)c2c(C)n(-c3ccccc3N)c(C)c12 | -20% | 0% | ? | 135% | -1% | -1%
COc1ccc(/C(O)=C2/C(=O)C(=O)N(CCN(C)C)C2c2ccccn2)cc1OC (stereo not drawn) | 13µM* | 2% | 16% | -2% | ? | 2%
Cc1ccnc(N2C(=O)c3ccccc3C2=O)c1 | -1% | 1% | -14%[0.00184 µM] | -17% | 12µM* | -6%
O=C(NCc1ccco1)c1c(O)c2cccc3c2n(c1=O)CCC3 | 2% | 0% | 13% | -23% | 13µM* | ?

Source: PubChem (National Center for Advancing Translational Sciences (NCATS))
